JMJD2A Tudor: blocks the human JMJD2A Tudor domain | O75164 | AlphaScreen JMJD2A-Tudor / H3K4me3 peptide binding | Potency, µM (series often up to 114 µM), without a hit: top-dose activity change, negative = inhibition, most hits filed as inhibitors | hit rate 4.4% among 390,000; note: potency is the fitted concentration of half-maximal effect; % is set by controls: 0 for no effect and ±100 for the full control effect; nearly all actives have a fitted effect of over 50% in size
Six1-Eya2 inh: inhibitors of human Six1/Eya2 interaction; hit rate 0.56% among 360,000; activity change, % (test concentration not listed); AID 651725; Q15475+O00167; AlphaScreen GST-Six1/His-Eya2 binding, biochemical; hits give low values; in the data active = activity change below about -65%; inconclusive = mostly about -30% to -63%; note: % is set by controls: 0 for no effect and ±100 for the full control effect
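Compounds are tested against tagged Six1 and Eya2 proteins bridged by glutathione donor and nickel acceptor beads; after a one-hour incubation at 37 °C without light, AlphaScreen emission is recorded.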
CtBP-E1A blk: blocks the CtBP interaction with E1A; AlphaScreen GST-E1A/His-CtBP binding, 1536-well; hits give low values; activity change, % (no concentration beside the values); hit rate 0.49% among 340,000; in the data active = activity change below about -65%; inconclusive = mostly about -30% to -63%; note: % is set by controls: 0 for no effect and ±100 for the full control effect
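Homogeneous bead-based format: GST-tagged E1A captured on glutathione donor beads, His-tagged CtBP on nickel acceptor beads; compounds precede bead addition by 2 h at 37 °C.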
BAZ2B inh: inhibitors of human BAZ2B bromodomain. AlphaScreen BAZ2B-H3K14Ac peptide displacement. Potency, µM (doses to about 114 µM), for inactives: at the top dose activity change, negative = inhibition, hits mostly inhibitors. hit rate 4.4% among 360,000. AID 504333; note: potency is the fitted concentration of half-maximal effect; % is set by controls: 0 for no effect and ±100 for the full control effect; nearly all actives have a fitted effect of over 60% in size
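Compounds, titrated to a top concentration of 110 uM, were incubated 30 min at room temperature with preformed BAZ2B/acetyl-K14 H3 peptide complex (50 nM each). Proximity signal was measured by AlphaScreen after 20 min with beads.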
HP1b chromo inh: HP1-beta chromodomain-methylated histone interaction inhibition; hit rate 0.56% among 390,000; AlphaScreen HP1-beta / biotin-H3K9me3 peptide binding; AID 540317; Potency, µM (highest dose often 114 µM), without a hit: top-dose activity change, negative = inhibition, hits mostly inhibitors; P83916; note: potency is the fitted concentration of half-maximal effect; nearly all actives have a fitted effect of over 70% in size
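AlphaScreen: HP1-beta (50 nM) preformed 30 min with biotin-H3(1-18)K9me3 peptide (50 nM) in PBS pH 7.4, 0.01% Tween-20. Compound added for 30 min at RT, then streptavidin donor/nickel chelate acceptor beads (10 ug/mL) for 30 min.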
TDP1 inh: TDP1 (human) enzyme inhibition. AID 485290. recombinant TDP1, AlphaScreen DNA substrate cleavage. Q9NUW8. Potency, µM (titrated, usually from 130 µM), inactives show at the highest dose activity change, negative = inhibition, actives largely listed as inhibitors. hit rate 0.28% among 350,000; note: potency is the fitted concentration of half-maximal effect; % is set by controls: 0 for no effect and ±100 for the full control effect; nearly all actives have a fitted effect of over 40% in size
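Compounds were preincubated with Tdp1 (1 nM final) for 15 min at room temperature before substrate (15 nM final) started a 5 min reaction; beads (10 ug/ml final) were then added for 10 min before AlphaScreen detection.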
Starred values were filed as active, the others as inactive; ? = inconclusive; . = not tested or not shown; [ ] = dose if it differs, or a comment. Compounds with a hit are over-represented: about 5.3% of the library has one in this group of screens. Unless noted, calls come from the whole dose curve; as a rule, active = well fitted inhibition curve with a large enough effect; inconclusive = small, poorly fitted or top-dose-only effect; inactive = no such curve, though single readings can be large or run the other way.

SMILES	JMJD2A Tudor	Six1-Eya2 inh	CtBP-E1A blk	BAZ2B inh	HP1b chromo inh	TDP1 inh
O=C1CN=C(c2ccccc2)c2cc(Cl)ccc2N1Cc1ccc(Cl)cc1	-17.2%	.	.	-1.7%	7.9%	8.6%
O=C(Nc1ccc(Cl)cc1)O/N=C(\c1ccccc1)c1ccccn1	10µM*	?	?	14.1µM*	22.7%	1.0%
O=C(O)CN1C(=O)CN=C(c2ccccn2)c2cc(Cl)ccc21	25.1µM*	-26.8	.	50.1µM*	48.9%	-1.4%
CCC(C)(C)O	.	.	.	.	.	5.6%
CC[C@@]1(C(=O)OC)N[C@H](CN(C)C(=O)Nc2ccc(F)cc2)[C@@H]2C(=O)N(Cc3ccccc3)C(=O)[C@@H]21	-18.0%	3.1	-0.7	.	65.0%	-1.2%
O=C(Cl)/C=C/C(=O)Cl	.	.	.	.	.	3.1%
C=C(C)C1Cc2c(ccc3c2OC2COc4cc(OC)c(OC)cc4C2C3=O)O1 (stereo unspecified)	.	.	.	.	.	14.3%
O=C(Cn1c(=O)n(CC2CCC(C(=O)NCCc3ccccc3)CC2)c(=O)c2ccccc21)Nc1cccc(F)c1 (stereo unspecified)	56.2µM*	.	.	-0.9%	10.6%	2.1%[12.3 µM]
CCOc1ccccc1CN(CCc1ccc2c(c1)OCO2)Cc1ccc(CC)cc1	5.01µM*	.	.	39.8µM*	?	.
CCOc1cc(C=C2C(=O)NC(=O)NC2=O)ccc1OS(=O)(=O)c1ccccc1	79.4µM*	11.1	1.3	-8.7%	11.0%	6.6%
COc1ccc(-c2nc3ccccc3c(=O)n2-c2ccc(OC)cc2)cc1	-12.0%	-6.7	0.4	-5.2%	27.7%	3.7%
CCc1nn2c(=O)cc(N3CCN(C)CC3)nc2s1	-17.7%	.	.	.	.	.
CCCCCCCCCCCCCCC[C@@H](O)[C@@H](N)COP(=O)(O)O	.	.	.	.	.	6.2%
Cc1ccccc1-n1c(O)c(/C=N/Nc2nc3c(c(=O)n(C)c(=O)n3C)n2C)c(=O)[nH]c1=S	?	-67.9*	-78.0*	?	2.6%	5.6%
Nc1cccc2ccccc12	.	.	.	.	.	18.3%
CC(=O)CC(c1ccccc1)c1c(O)c2cccc(O)c2oc1=O (stereo unspecified)	.	.	.	.	.	3.0%
C=C(C)C(=O)OCC1CO1 (stereo unspecified)	.	.	.	.	.	14.9%
CCOc1cncc(/C=C/CCNC)c1	.	.	.	.	.	3.0%
O=P(O)(O)c1ccccc1OCCOCCOCCOCCOc1ccccc1P(=O)(O)O	-8.3%	1.7	-5.3	-34.1%	47.2%	4.9%
COc1cc(/C=C2\C(=O)NC(=O)N(c3ccccc3)C2=O)cc(OC)c1O	-19.4%	-1.2	-3.9	?	21.0%	-4.7%
ClC(Cl)c1ccccc1	.	.	.	.	.	12.7%
CCOC(=O)C1OC1(C)c1ccccc1 (stereo unspecified)	.	.	.	.	.	10.4%
CCC(CC)NC1CCCCC1OC (stereo unspecified)	50.1µM*	-1.7	12.8	?	18.6%	0.0%
Cc1ccc2c(c1)[C@@H]1CN(C)CC[C@H]1N2	.	.	.	.	.	0.7%
COCCn1c(O)c(/C=N/NC(=O)CSC(=S)N2CCCC2)c(=O)[nH]c1=S	89.1µM*	?	-76.0*	-0.8%	37.2%	4.5%
SMILES	JMJD2A Tudor	Six1-Eya2 inh	CtBP-E1A blk	BAZ2B inh	HP1b chromo inh	TDP1 inh
CC(=O)c1cccc(OCC(O)CN2CC=C(c3ccccc3)CC2)c1 (stereo unspecified)	2.82µM*	-2.0	1.1	70.8µM*	-34.6%	-8.1%
COC(=O)[C@H]1[C@H]2C[C@@H]3c4[nH]c5cc(OC)ccc5c4CCN3C[C@H]2C[C@@H](OC(=O)/C=C/c2cc(OC)c(OC)c(OC)c2)[C@@H]1OC	28.2µM*	3.8	9.6	?	-22.4%	.
Cc1ccc(-n2c(C)cc(/C=C3/C(=O)NC(=O)N(Cc4ccco4)C3=O)c2C)cc1	?	-18.7	4.8	35.5µM*	-13.6%	-3.0%
CCOc1ccc(-c2nc3ccc(-c4nc5ccc(N6CCN(C)CC6)cc5[nH]4)cc3[nH]2)cc1	.	.	.	.	.	27.2%
Cc1ccccc1-n1c(C)cc(/C=C2/C(=O)NC(=O)N(Cc3ccco3)C2=O)c1C	28.2µM*	-2.1	.	?	-11.0%	0.0%
CCCCC/C=C\C/C=C\C/C=C\C/C=C\CCCC(=O)OCCN	.	.	.	.	.	8.9%
CC(C)=CCC/C(C)=C/CN(CC(C)O)CC(C)O (stereo unspecified)	3.16µM*	3.9	4.8	-3.8%	?	4.4%
CCC1CO/C(=C(\C(Cl)=C(Cl)Cl)[N+](=O)[O-])N1Cc1ccc(Cl)nc1 (stereo unspecified)	-27.8%	3.0	1.2	79.4µM*	20.5%	.
COc1ccc(NC(c2ccccc2)P(=O)(Oc2ccccc2)Oc2ccccc2)cc1 (stereo unspecified)	?	-6.4	.	25.1µM*	1.9%	8.1%
Cc1ccc(-n2sc3ccccc3c2=O)cc1	7.08µM*	-9.2	-9.5	7.94µM*	?	6.5%
Cc1ccccc1[N+](=O)[O-]	-10.3%	25.0	21.9	-0.8%	100.3%	0.9%
Cc1cc(=O)n2[nH]c(C)cc2n1	-6.8%[11.4 µM]	-5.7	.	4.9%	61.2%	1.1%
COc1ccc2[nH]c3c(c2c1)CCN=C3C	35.5µM*	-69.9*	?	44.7µM*	-29.5%	15.2%[56.1 µM]
O=C(CSC(=S)N1CCCC1)N/N=C/c1c(O)[nH]c(=S)[nH]c1=O	56.2µM*	-90.5*	-92.9*	.	33.1%	-0.1%
COc1cc(/C=C2/C(=O)N(c3ccccc3)N=C2C)ccc1OS(=O)(=O)c1ccccc1	.	.	.	28.2µM*	.	0.6%
c1nc[n]([Sn]([CH]2CCCCC2)([CH]2CCCCC2)[CH]2CCCCC2)n1	.	.	.	.	.	4.3%
O=C(CN1CC(c2ccccc2)CC1=O)Nc1cccc(F)c1 (stereo unspecified)	-19.7%	10.0	-1.8	-12.8%	2.0%	-2.6%
Cn1c(=O)c2c(nc(N/N=C/c3c(O)n(C4CCCCC4)c(=S)[nH]c3=O)n2C)n(C)c1=O	79.4µM*	-81.2*	?	50.1µM*	?	.
CCOc1ccc(C=C2C(=O)NC(=S)NC2=O)cc1OCC	?	3.2	-1.0	.	-3.2%	.
CCC1/C=C/C=CCC(C)C(O)[C@@](C)(O)C(=O)C(C)C(O)C(C)C(=O)C(C)C(O)C(C)C=CC(=O)O[C@H]2C(C)C(CC1)O[C@]1(CCC(C)C(CC(C)O)O1)C2C (stereo partly specified)	.	.	.	.	.	16.4%[56.1 µM]
Cn1c(O)c(/C=N/Nc2ccccc2)c(=O)n(C)c1=O	?	3.0	-6.8	-23.5%	18.5%	10.3%
COC(=O)C1=C(C)NC(C)=C(C(=O)OC)C1c1ccccc1[N+](=O)[O-]	?	-28.4	?	39.8µM*	?	8.7%
c1ccc(-c2nc(N3CCOCC3)s[n+]2-c2ccccc2)cc1	17.8µM*	3.7	7.2	-33.4%	?	0.0%

Source: PubChem BioAssay (National Center for Advancing Translational Sciences (NCATS))
